PubChem BioAssay AID652054 (National Center for Advancing Translational Sciences (NCATS), 2013)
Screen size: about 360,000 compounds; about 9,100 (2.5%) were called active. Roughly 4% stayed inconclusive and do not appear here. No stated cut-off is given here; in the data, active means max response below about -50%; inconclusive means no clear call, values can overlap the other calls; inactive means above that. What follows is part of a selection rich in actives, with near analogues and random picks from the rest.

Molecular target: D(3) dopamine receptor (Homo sapiens) (UniProt P35462)
Sequence (P35462 whole entry, looked up): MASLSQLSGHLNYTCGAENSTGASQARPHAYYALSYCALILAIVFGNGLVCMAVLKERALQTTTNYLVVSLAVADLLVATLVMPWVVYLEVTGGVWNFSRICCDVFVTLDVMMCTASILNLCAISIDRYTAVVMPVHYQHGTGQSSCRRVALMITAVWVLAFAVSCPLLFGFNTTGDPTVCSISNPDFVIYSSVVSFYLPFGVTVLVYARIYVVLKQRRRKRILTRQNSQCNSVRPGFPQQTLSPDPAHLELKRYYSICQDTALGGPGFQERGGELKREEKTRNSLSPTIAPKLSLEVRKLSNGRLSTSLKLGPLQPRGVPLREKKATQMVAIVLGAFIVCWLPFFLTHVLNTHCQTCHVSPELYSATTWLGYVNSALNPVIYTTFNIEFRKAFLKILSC
Assay: qHTS of D3 Dopamine Receptor Antagonist: qHTS
Settings: D3R cells, DiscoveRx beta-arrestin luminescence, antagonist mode; active compounds read low
Outline: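 Cells expressing the human receptor were seeded at 1500 cells/well, incubated overnight at 37 degrees C in 5% CO2, then exposed to library compounds with dopamine controls for 90 minutes at 37 degrees C before luminescent detection.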
On the % scale 0 is the no-effect control and ±100 the full control effect.

| SMILES | max response, negative = inhibition |
| --- | --- |
| COc1ccccc1C(=O)Nc1ccc(NC(=O)c2ccco2)c(C)c1 | 2.58% (inactive) |
| CC(=O)C[C@@H]1OC[C@H](CO)N1S(=O)(=O)c1ccc(C)cc1 | 6.66% (inactive) |
| FC(F)(F)c1cccc(-c2nc3ccccc3n2C(c2ccccc2)c2nc3ccccc3[nH]2)c1 (stereo unspecified) | 7.98% (inactive) |
| Cn1ncc([N+](=O)[O-])c1C(=O)Nc1cc(Cl)ccc1Cl | 0% (inactive) |
| CCN(CC)CCOCCOc1ccc(Cl)c2ccccc12 | -29.6% (inactive) |
| Clc1ccc(-n2nnnc2CN2CCCCC2)cc1Cl | -19.7% (inactive) |
| CC(C)Cc1nc(Nc2ccc(S(=O)(=O)N3CCCC3)cc2)c2nnn(Cc3ccccc3)c2n1 | -27.2% (inactive) |
| c1ccc2cc3[nH]c(CN4CCCCC4)nc3cc2c1 | -50.3% (active) |
| CCOC(=O)C1(CC2CCCCO2)CCN(Cc2nc(-c3cccs3)oc2C)CC1 (stereo unspecified) | -99% (active) |
| O=C(CC1NCCNC1=O)Nc1ccc(Oc2ccccc2)cc1 (stereo unspecified) | 24.3% (inactive) |
| Cc1ccc(NC(=S)N(CCCN2CCC(C)CC2)Cc2ccco2)cc1 | -63.3% (active) |
| N#CC1=C(N)C(C#N)(C#N)[C@H](c2ccsc2)[C@H]2COCC=C12 | -56% (active) |
| Cc1ccccc1C#CC1=CC(=O)CC(C)(C)C1 | -9.95% (inactive) |
| CCOC(=O)NCc1ccc2c(c1)OCO2 | -52.8% (active) |
| Cc1nc2c(OCc3ccc(Cl)cc3)cccn2c1N(C)Cc1cccs1 | -0.327% (inactive) |
| O=C(Nc1ccc(Cl)cc1)c1csc([C@@H]2O[C@H](CO)[C@H](O)[C@H](O)[C@H]2O)n1 | -15.5% (inactive) |
| Cc1nccn1-c1ccc(NC(=O)[C@H]2O[C@@H](n3ccc(=O)[nH]c3=O)[C@H](O)[C@@H]2O)cc1 | 23.4% (inactive) |
| CCOC(=O)N1CCN(C(=O)c2ccccc2N(Cc2ccccc2)S(=O)(=O)c2ccc(OC)cc2)CC1 | -17.6% (inactive) |
| CCCNC(=O)C1CC(=O)N(c2ccc(OCc3ccccc3)cc2)C1 (stereo unspecified) | 0% (inactive) |
| COc1ccccc1/C=C/C=N/n1c(-c2ccc(Cl)cc2Cl)n[nH]c1=S | 13.4% (inactive) |
| CCN(CC)CCNCc1ccc(OCc2ccc(Cl)nc2)c(OC)c1 | -23.1% (inactive) |
| CCNC(=O)C1(C)CCN(C(=O)c2ccccc2)C1 (stereo unspecified) | 0% (inactive) |
| CCCNC(=O)C1(C)CCN(C(=O)c2ccc(F)cc2Cl)C1 (stereo unspecified) | 1.43% (inactive) |

| SMILES | max response, negative = inhibition |
| --- | --- |
| COc1cccc2c1C(=O)c1c(O)c3c(c(O)c1C2=O)CC(O)(C(C)=NNC(=O)c1ccc(Cl)c(Cl)c1)CC3OC1CC(N)C(O)C(C)O1 (stereo unspecified) | -50.5% (active) |
| CCCC(=O)N1CCC1(C)C(=O)NS(=O)(=O)c1ccc(Cl)cc1 (stereo unspecified) | 3.58% (inactive) |
| COCOCCn1cc(CN2CCS(=O)(=O)N(Cc3ccc(-c4ccc(OC)cc4)cc3)C(CC(C)C)C2=O)nn1 (stereo unspecified) | 10.8% (inactive) |
| CC(C)(COC(=O)Nc1ccccc1)COC(=O)Nc1ccccc1 | -25.8% (inactive) |
| COc1ccc(C(=O)C(OP(=O)(OC)OC)c2ccccc2OC)cc1 (stereo unspecified) | 2.58% (inactive) |
| COc1ccccc1/C=C/CN1CCC(CO)(Cc2ccccc2)CC1 | -76.1% (active) |
| COc1ccc(C(CNC(=O)COc2ccccc2OC)N2CCCCC2)cc1 (stereo unspecified) | -53.8% (active) |
| Cc1ccc(CNS(=O)(=O)CCNC(=O)c2ccccc2)cc1 | 18.2% (inactive) |
| COc1cncc(-c2cnc3sc(NCCc4ccccn4)nn23)c1 | 60.8% (inactive) |
| N#Cc1ccc(CN2CCN(CC(=O)Nc3ccccc3C(=O)NC3CC3)CC2)cc1 | 1.04% (inactive) |
| O=CNc1cc(-c2ccc(C(=O)N3CCOCC3)cc2)cn2c(-c3ccc(F)cc3)cnc12 | -24.2% (inactive) |
| CC(=O)N1CCN(CC(C)(C)NS(=O)(=O)c2ccc(C)cc2)CC1 | 0.902% (inactive) |
| COc1ccc(C(O)c2nc(-c3ccc(OC)nc3)cs2)cc1 (stereo unspecified) | -0.57% (inactive) |
| CCOC(=O)[C@]12CCC=C1N(CCC1=CCCCC1)C(=O)[C@H](CC(=O)NCc1ccc(C)o1)C2 | 16.1% (inactive) |
| COc1ccc(-c2ccc(CN3C(CC(C)C)C(=O)N(Cc4cn(CC5CCCCC5)nn4)CCS3(=O)=O)cc2)cn1 (stereo unspecified) | 0.993% (inactive) |
| CCCCCOc1ccc(/C=C/C(=O)NCCc2nc3ccccc3[nH]2)cc1OC | 53.6% (inactive) |
| COC(=O)[C@]12CCCCC=C1N(Cc1ccco1)C(=O)[C@H](CC(=O)NCCCCc1ccccc1)C2 | -9.24% (inactive) |
| Cc1ccc2c(c1)C1CN(C)CCC1N2C(=S)Nc1ccc(Cl)cc1Cl (stereo unspecified) | -8.46% (inactive) |
| Cc1ccccc1S(=O)(=O)NC(=O)C1(C)CCN1C(=O)C1(c2ccc(Cl)cc2)CC1 (stereo unspecified) | 4.07% (inactive) |
| CCC1OC(C2CC2)CC2=C1C(=O)OC(C)(C)O2 (stereo unspecified) | 14.7% (inactive) |
| CN1OC[C@@H]2CN(C(=O)C(C)(C)C)[C@H](c3ccc(-n4ccnc4)cc3)C[C@@H]21 | 22.8% (inactive) |
| Cc1noc(C)c1-c1ccc(C(=O)NCc2ccncc2)c2occc12 | -3.57% (inactive) |
| CCCNC(=O)c1cc(C2CCCN(C(=O)c3ccc4c(c3)CCO4)C2)on1 (stereo unspecified) | 3.62% (inactive) |

| SMILES | max response, negative = inhibition |
| --- | --- |
| O=C(c1cc(S(=O)(=O)N2CCOCC2)ccc1Cl)N1CCOCC1 | -16% (inactive) |
| COc1ccccc1N1CCN(CCCCOc2ccc(F)cc2)CC1 | -78.2% (active) |
| C[C@@H]1CN([C@H](C)CO)C(=O)CCCn2nncc2CO[C@@H]1CN(C)C(=O)OCc1ccccc1 | -23.6% (inactive) |
| CC(C)N1C(=O)c2ccccc2NC(=O)C1C(=O)NCc1cccs1 (stereo unspecified) | -19.3% (inactive) |
| O=CN1CCN(C2CC(=O)N(c3ccc4c(c3)OCO4)C2=O)CC1 (stereo unspecified) | -17.5% (inactive) |
| CCOC(=O)c1sc(NC(=O)c2cc(S(=O)(=O)N3CCOCC3)ccc2C)nc1C | -55.1% (active) |
| COc1ccc(C(C)(C)C)cc1NC(=O)CCN1C(=O)C2CCCCC2C1=O (stereo unspecified) | 4.26% (inactive) |
| COCCNC(=O)C1CCCN(Cc2ccccc2Cl)CC1 (stereo unspecified) | 57.8% (inactive) |
| CC(=O)Nc1ccc(NC(=O)CCCNC(=O)c2ccc(Cl)cc2)cc1 | -16.5% (inactive) |
| NC(=O)CSc1nnc(-c2cccc(S(=O)(=O)N3CCOCC3)c2)o1 | -19.7% (inactive) |
| COCC(=O)N(C)C[C@H]1Oc2cc(Br)ccc2S(=O)(=O)N([C@H](C)CO)C[C@H]1C | 15.2% (inactive) |
| Cc1ccc(C(=O)NC2CCN(C(=O)N3CCOCC3)CC2)cc1 | 11.7% (inactive) |
| O=C(c1ccco1)N1CCN(Cc2cccc(C(F)(F)F)c2)CC1 | 19.4% (inactive) |
| CCCNC(=O)C1(C)CCN(C(=O)c2ccccc2OC(F)(F)F)C1 (stereo unspecified) | 7.72% (inactive) |
| CC(=O)N1Cc2cc(C(=O)NCc3cccc(F)c3)nc(-c3cccc(C4=CCCC4)c3)c2[C@H]1CCO | 4.11% (inactive) |
| Cc1ccc(S(=O)(=O)N2CCN(S(=O)(=O)N3CCOCC3)CC2)cc1 | -75.3% (active) |
| CCCCCn1nnnc1C1c2ccccc2C(=O)N1Cc1ccco1 (stereo unspecified) | -21.5% (inactive) |
| COc1ccccc1CNC(=O)CN1CCC(n2cnc3cc(F)ccc32)CC1 | -0.289% (inactive) |
| CCCCc1c(-c2ccc(Cl)cc2)ncn1CCc1ccccc1OC | 71.4% (inactive) |
| COCCCNC(=O)c1ccc(-c2c(C)noc2C)c2ccoc12 | 0% (inactive) |
| c1ccc2c(c1)CSc1sccc1C2=C1CCNCC1 | -65.7% (active) |
| O=c1cc(CN2CCCCCCC2)c2c(ccc3ccccc32)o1 | 5.7% (inactive) |
| CC1(C(=O)NS(=O)(=O)c2cccs2)CCN1C(=O)Cc1ccc(-c2ccccc2)cc1 (stereo unspecified) | 15.7% (inactive) |

| SMILES | max response, negative = inhibition |
| --- | --- |
| COc1ccc(C(CNC(=O)c2cc3c(s2)CCCC3)N2CCOCC2)cc1 (stereo unspecified) | -51.3% (active) |
| Fc1ccccc1/C=N/n1c(-c2cccnc2)n[nH]c1=S | -11.6% (inactive) |
| O=[N+]([O-])c1ccc(N2CCNCC2)cc1NCc1cccnc1 | 1.82% (inactive) |
| COc1ccc(CN2C(=O)C(CC(=O)NCc3cccc4ccccc34)CC(C(=O)N3CCOCC3)=C2C)cc1 (stereo unspecified) | -2.29% (inactive) |
| CN1OC[C@@H]2CN(C(=O)c3ccc(-c4ccccc4)cc3)[C@H](c3ccc(-c4cccc(F)c4)cc3)C[C@@H]21 | -51.6% (active) |
| CCc1nc2c(OCc3ccc(C(F)(F)F)cc3)cccn2c1N(C)C(=O)CC(C)C | 3.13% (inactive) |
| Cc1ccc(C(=O)N/C(=C/c2ccc(-c3cccc([N+](=O)[O-])c3)o2)C(=O)NCCCN(C)C)cc1 | 10.3% (inactive) |
| CC1=C(C(=O)N(C)C)CC(CC(=O)NCCN2CCOCC2)C(=O)N1Cc1ccccc1 (stereo unspecified) | -7.58% (inactive) |
| CCN(CC)CCN(C(=O)c1cc(Cl)sc1Cl)c1nc2cc3c(cc2s1)OCO3 | -11.6% (inactive) |
| CCSc1ncnc2c(C#N)c3n(c12)CCCCC3 | -10.2% (inactive) |
| CCc1cccc(C)c1NC(=O)COC(=O)CC1CCCC1 | -10.7% (inactive) |
| C[C@@H]1CN([C@@H](C)CO)C(=O)c2c(c3ccccc3n2C)-c2ccccc2CO[C@H]1CN(C)C(=O)C1CC1 | 5.32% (inactive) |
| CC1(C)Cc2ccccc2-c2nc(CN3CCOCC3)[nH]c(=O)c21 | 8.19% (inactive) |
| O=S1(=O)CC(N2CCN(CCO)CC2)CN1Cc1cn(Cc2ccc(Cl)cc2)nn1 (stereo unspecified) | -11.2% (inactive) |
| O=C(NC1CCN(Cc2ccccc2)CC1)c1ccc(Oc2cc(Cl)cc(Cl)c2)o1 | -87.6% (active) |
| S=c1[nH]nc2c3c4c(sc3ncn12)CCCC4 | -92.7% (active) |
| CCOC(=O)C1CCCN(C(=O)c2cc(-c3cccs3)oc2C)CC1 (stereo unspecified) | 11% (inactive) |
| CC1=CC(=C(C#N)c2nc3ccccc3s2)C=C(C)N1c1ccc(F)cc1F | -51.3% (active) |
| Cc1cccc(C(=O)NC(=S)N(C)C2CCCCC2)c1 | -4.93% (inactive) |
| CCC(C)(C)n1nnnc1C(c1cccs1)N1CCN(Cc2ccccc2)CC1 (stereo unspecified) | -56.8% (active) |
| O=C(CCCNS(=O)(=O)c1cccc2nsnc12)NCCN1CCN(c2ccccc2F)CC1 | -84.7% (active) |
| O=C1OCCOC2CCCc3oc(-c4ccccc4)c1c32 (stereo unspecified) | -1.49% (inactive) |
